# Laboratory results reported in PubChem BioAssay AID485284 (NMMLSC, 2010).
# Potency and affinity values are given separately.
# Experiment: loss of vesicle association with mouse CD8+ T cells – mouse 2C CD8+ T cells, flow cytometry, dose response (AID 485284);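 further: drosophila derived vesicles carrying Ld MHC with QL9 peptide plus B7-1 and ICAM-1; vesicle binding seen as anti-B7-1 PE fluorescence on CD8 gated cells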
# Details: 2C mouse CD8+ T cell-exosome binding; at 45 µM (top of the series)
row,Compound,"binding remaining, % of control"
1,Cc1ccc2oc(=O)c(/C=C(\O)c3sc(C)nc3C)nc2c1,119%
2,COc1ccc(CN2C(=O)C(C)Nc3ncnc(N4CCN(c5ccccn5)CC4)c32)cc1 (stereo not drawn),22%
3,CCOC(=O)Nc1sc(C)c(C)c1C(N)=O,103%
4,CC1=C/C(=C(\c2ccc(O)c(C)c2)c2ccccc2S(=O)(=O)O)C=CC1=O,138%
5,O=C(Cc1cccs1)Nc1cc(S(=O)(=O)N2CCCCC2)ccc1Cl,121%
6,CN(C)S(=O)(=O)c1ccc(C(=O)NCCc2ccco2)cc1,128%
7,O=C(NNS(=O)(=O)c1ccc2ccccc2c1)c1cccs1,42.6%
8,O=C(Nn1cnc2ccccc2c1=O)C1CCCCC1,106%
9,Cc1ccccc1CS(=O)(=O)CCC(=O)N1CCN(c2ccc(N3CCOCC3)nn2)CC1,40.8%
10,O=S(=O)(c1ccc(F)cc1)N1CCC(O)(c2ccc3c(c2)OCO3)CC1,108%
11,CC1CCN(S(=O)(=O)c2csc(C(=O)Nc3ccccc3)c2)CC1,61.2%
12,N#Cc1cccc(NC(=O)CN2C(=O)NC3(CCCCCC3)C2=O)c1,176%
13,CCN(Cc1ccccc1)C(=O)c1ccc(C)c(S(=O)(=O)N2CCCCC2)c1,92.8%
14,Cc1cccc(C(=O)OCC(=O)NN2C(=O)NC3(CCC(C)CC3)C2=O)c1O (stereo not drawn),209%
15,CCCCCCCCn1c2c(c(=N)c3c1CCC3)CCCC2,36.6%
16,CCCNC(=O)CN1CCN(S(=O)(=O)c2ccc(Br)s2)CC1,100%
17,O=C(OCC(=O)N1CCN(C(=O)c2ccco2)CC1)c1ccccc1Cc1ccccc1,73%

row,Compound,"binding remaining, % of control"
1,COc1ccccc1N1CCN(C(=O)C2CCCN(S(=O)(=O)c3ccc(C)cc3)C2)CC1 (stereo not drawn),132%
2,CS(=O)(=O)NCc1ccccc1Br,95.9%
3,CCCOc1ccc(C2=CC(=O)C[C@H](c3ccc(OC)cc3)C2)cc1,143%
4,COc1ccc(NC(=O)CSCC(=O)Nc2cccc(S(=O)(=O)N3CCCCCC3)c2)cc1,44.4%
5,CCOc1ccc(S(=O)(=O)N2CCC(C(=O)Nc3cc(S(C)(=O)=O)ccc3Cl)CC2)cc1,106%
6,COc1ccc([N+](=O)[O-])cc1NC(=O)c1ccc(N(Cc2ccccc2C)S(C)(=O)=O)cc1,99.1%
7,Cc1cc(C)n(C(=O)c2sc3cc(F)ccc3c2Cl)n1,160%
8,Cc1c(C)c2c(OCC(=O)NCC(O)c3ccccc3)cc3c(c2oc1=O)CCC(C)(C)O3 (stereo not drawn),72.4%
9,O=C(COC(=O)c1ccc(S(=O)(=O)N2CCOCC2)cc1)Nc1ccccc1OC(F)F,20.5%
10,CCOc1ccc(-c2csc(NNC3=NCCCCC3)n2)cc1,156%
11,O=C(CC12CC3CC(CC(C3)C1)C2)N/N=C/c1ccc([N+](=O)[O-])o1,70.5%
12,COc1ccc(OC)c(NC(=O)CCN2CCCCC2)c1,220%
13,CCOC(=O)c1c(NC(=O)CN2C(=O)NC3(CCC(C)CC3)C2=O)sc(C)c1-c1ccc(C)cc1 (stereo not drawn),108%
14,COc1cccc(NC(=O)Nc2ccc3nc(C)c(C)nc3c2)c1,129%
15,O=C(c1ccco1)N1CCN(C(c2ccccc2Cl)c2nnnn2Cc2ccco2)CC1 (stereo not drawn),17.4%
16,O=C(NCCc1nc2ccc(Cl)cc2[nH]1)C1CCC(=O)N(Cc2cccc(F)c2)C1 (stereo not drawn),110%
